Measured values published in PubChem BioAssay AID624086 (Broad Institute, 2012).

Experiment: TCF/LEF luciferase signal increase in HEK293T – cell-based, firefly luciferase, dry powder, orthogonal assay for GSK3b inhibitor project, dose response (AID 624086)
Conditions: HEK293T TCF/LEF firefly luciferase reporter, 24 h; series mostly up to 26 µM; activity change, negative = inhibition: at the top concentration;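 active means fitted half-maximal effect concentration at or below the top concentration tested; inactive means the rest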

Activity change, negative = inhibition, inactive:
Cc1[nH]nc2c1C(c1ccc3c(c1)OCO3)C1=C(CC(C)(C)CC1=O)N2 (stereo not given) 0%
Cc1ccccc1C1C2=C(CC(C)(C)CC2=O)Nc2n[nH]c(C)c21 (stereo not given) -2.29%
Cc1[nH]nc2c1[C@H](c1ccccc1C(F)(F)F)C1=C(CC(C)(C)CC1=O)N2 4.08%
O/N=C/c1cn(-c2ccccc2)nc1-c1ccc2c(c1)OCCO2 0.588%
CC1(C)CC(=O)C2=C(C1)Nc1n[nH]c(C(F)(F)F)c1C2c1cc(F)ccc1F (stereo not given) -1.69%
Cc1[nH]nc2c1C(c1ccn[nH]1)C1=C(CC(C)(C)CC1=O)N2 (stereo not given) 0.588%
CC1(C)CC(=O)C2=C(C1)Nc1n[nH]c(C(F)(F)F)c1C2c1cc(F)ccc1C(F)(F)F (stereo not given) 1.02%
Cc1[nH]nc2c1C(c1ccc(C#N)cc1)C1=C(CC(C)(C)CC1=O)N2 (stereo not given) 3.06%
CNC(=O)c1cn(-c2ccccc2)nc1-c1ccc(OC)cc1 5.1%
CC1(C)CC(=O)C2=C(C1)Nc1n[nH]c(C(F)(F)F)c1C2c1c(F)cccc1F (stereo not given) -2.81%
COc1ccccc1C1C2=C(CC(C)(C)CC2=O)Nc2n[nH]c(-c3ccccc3)c21 (stereo not given) 0.194%
Cc1[nH]nc2c1C(c1ccc(F)cc1Cl)C1=C(CC(C)(C)CC1=O)N2 (stereo not given) 0.588%
Cc1[nH]nc2c1C(c1cccs1)C1C(=O)CC(C)(C)CC1=N2 (stereo not given) -1.06%
Cc1[nH]nc2c1C(c1ccc(Cl)cc1)C1=C(CC(C)(C)CC1=O)N2 (stereo not given) 0%
Cc1[nH]nc2c1[C@H](c1cccs1)C1=C(CC(C)(C)CC1=O)N2 0%
